From PubChem BioAssay (Tox21) come the findings set out here.

Assay [1] is described as follows: qHTS assay to identify small molecule antagonists of the estrogen receptor alpha (ER-alpha) signaling pathway using the BG1 cell line in the presence of 0.1 nM 17-beta-estradiol - cell viability counter screen (AID 1259241). Note: nearly all actives have a fitted effect of over 40% in size. Summed up:
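Live-cell protease activity (CellTiter-Fluor fluorescence, 30 min) was read in the same wells after VM7Luc4E2 cells had been exposed to compounds with 0.1 nM 17beta-estradiol for 22 hr at 37C.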
For orientation: Quantitative high-throughput screening tests each substance at several concentrations.

Assay [2] concerns the target Estrogen receptor (Homo sapiens) (UniProt P03372). The assay can be described thus: qHTS assay to identify small molecule antagonists of the estrogen receptor alpha (ER-alpha) signaling pathway using the BG1 cell line in the presence of 0.1 nM 17-beta-estradiol (AID 1259244). Note: nearly all actives have a fitted effect of over 50% in size. Summed up:
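Compounds were tested against 0.1 nM (final) 17beta-estradiol in VM7Luc4E2 cells, which express full-length ER-alpha and an ERE-luciferase reporter; luminescence was recorded following 22 h exposure.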

The nature of assay [3]: qHTS assay to identify small molecule phospholipidosis (PLD) inducers (AID 1259344; active = well fitted curve in the direction sought with a large enough effect; an effect the other way counts as inactive or inconclusive). Summed up:
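Phospholipid accumulation was scored by imaging: fixed, Hoechst-counterstained HepG2 cells stained with LipidTOX Red after 24 h compound exposure at 37 C. Read-outs were pit count and pit intensity per well or per cell, with amiodarone and DMSO controls.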

Assay [4] in a line: qHTS assay to identify small molecule HDAC inhibitors - cell viability counter screen (AID 1259365). Note: series mostly up to about 92 µM; nearly all actives have a fitted effect of over 50% in size. The gist of the method: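 HCT-116 (wild type), 1,500 cells/well, overnight 37C/5% CO2; compound in DMSO 2hr; CellTiter-Glo 30min RT; luminescence read.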
The nature of assay [5]: qHTS assay to identify small molecule agonists of the sonic hedgehog signaling (Shh) pathway - cell viability counter screen (AID 1259366). Note: nearly all actives have a fitted effect of over 50% in size. Note: potency is the fitted concentration of half-maximal effect. The gist of the method:
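CellTiter-Fluor fluorescence read-out, 1 hr at 37C, added after 23hr compound exposure. Cells: 3T3 Gli1-Luc, an NIH/3T3 clone with stably integrated Gli1-Luc reporter, plated 4hr before compound.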

Assay [6] can be described thus: qHTS assay to identify small molecule antagonists of the sonic hedgehog signaling (Shh) pathway - cell viability counter screen (AID 1259367). Note: nearly all actives have a fitted effect of over 55% in size. The gist of the method: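 Viability was read by CellTiter-Fluor fluorescence in the same wells, reagent added 23 hr into compound treatment and incubated 1 hr at 37C. The 3T3 Gli1-Luc reporter cells (2,000/well) received conditioned medium after compound and ran 24 hr.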

Assay [7] is described as follows: qHTS assay to identify small molecule agonists of the sonic hedgehog signaling (Shh) pathway (AID 1259368; calls by dose curve;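 note: NIH/3T3-derived 3T3Gli1-Luc cells carrying a stable Gli1-driven firefly luciferase reporter; series mostly up to about 92 µM; nearly all actives have a fitted effect of over 15% in size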). The gist of the method: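 Hedgehog pathway agonism scored by increased firefly luciferase luminescence in 3T3Gli1-Luc cells treated 24 hr at 37 C; detection used a 30 min room-temperature reagent incubation.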
A short description of assay [8]: qHTS assay to identify small molecule antagonists of the sonic hedgehog signaling (Shh) pathway (AID 1259369; calls by dose curve; note: nearly all actives have a fitted effect of over 45% in size; note: potency is the fitted concentration of half-maximal effect). Summed up:
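NIH/3T3 stable Gli1-Luc clone, 2,000 cells/well, 4hr settle; cpd + conditioned medium 24hr; Luc reagent 30min RT; luminescence.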

Assay [9] concerns the target Estrogen receptor beta (Homo sapiens) (UniProt Q92731). The experiment in a line: qHTS assay to identify small molecule agonists of the estrogen receptor beta (ER-beta) signaling pathway (AID 1259377; active = well fitted activation curve with a large enough effect in the signal ratio in the repeat runs, not every such curve was filed as active; the % refers to the signal ratio). The gist of the method: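 Beta-lactamase reporter readout: fluorescence of LiveBLAzer B/G FRET substrate after 2 h at room temperature, following 16 h compound treatment of ER-beta-UAS-bla HEK293T cells at 37C in 2% charcoal-stripped FBS medium.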

Assay [10] shares this target. The experiment in a line: qHTS assay to identify small molecule antagonists of the estrogen receptor beta (ER-beta) signaling pathway (AID 1259378; active = well fitted inhibition curve with a large enough effect in the signal ratio in the repeat runs, not every such curve was filed as active; the % refers to the signal ratio). The gist of the method:
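Antagonist mode: compounds added to beta-lactamase reporter HEK293T ER-beta-UAS cells stimulated with E2 (1nM final), 16 hr at 37C. LiveBLAzer B/G FRET substrate, 2 hours room temperature, fluorescence read-out.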

The nature of assay [11]: qHTS assay to identify small molecule agonists of the androgen receptor (AR) signaling pathway in the presence of an antagonist - cell viability counter screen (AID 1259379).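 Note: MDA-kb2 human breast cancer cells carrying an MMTV luciferase reporter; series mostly up to about 92 µM; nearly all actives have a fitted effect of over 25% in size.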 The gist of the method: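 MDA-kb2 viability measured by CellTiter-Fluor fluorescence in the same wells as the luciferase signal; nilutamide 3.0uM final; 15-point compound titration; 16 hr at 37C.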

Assay [12] can be described thus: qHTS assay to identify small molecule agonists of the estrogen receptor beta (ER-beta) signaling pathway - cell viability counter screen (AID 1259380). Note: nearly all actives have a fitted effect of over 30% in size. Note: potency is the fitted concentration of half-maximal effect. The gist of the method: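 Measured: luminescence from CellTiter-Glo after 30 min at room temperature, added to wells already read for the LiveBLAzer FRET reporter (2 hr substrate); ER-beta-UAS-bla HEK293T cells had 16 hr compound treatment at 37C, 5% CO2.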

Assay [13] is described as follows: qHTS assay to identify small molecule antagonists of the estrogen receptor beta (ER-beta) signaling pathway - cell viability counter screen (AID 1259382).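 Note: HEK293T cells carrying ER-beta-UAS-bla reporter stimulated with estradiol; series mostly up to about 92 µM; nearly all actives have a fitted effect of over 55% in size.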 The gist of the method: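 Readout: luminescence, CellTiter-Glo, same wells as bla assay. System: ER-beta-UAS-bla GripTite HEK293T, 2% charcoal-stripped FBS. Exposure: compounds plus 1nM 17-beta-estradiol, 16 hr, 37C.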

Assay [14] addresses Estrogen receptor (Homo sapiens) (UniProt P03372). The assay can be described thus: qHTS assay to identify small molecule agonists of the estrogen receptor alpha (ER-alpha) signaling pathway in the presence of an antagonist (AID 1259383; calls by dose curve; note: top concentration of the series differs between compounds; nearly all actives have a fitted effect of over 15% in size). Summed up:
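Quantitative HTS confirmation: compounds titrated at 15 concentrations onto estrogen-deprived VM7Luc4E2 cells carrying a four-ERE luciferase construct, with ICI-182,780 present at 10.0nM final. Signal is luminescence after 22hr exposure.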

Assay [15] in a line: qHTS assay to identify small molecule agonists or antagonists of the thyroid stimulating hormone receptor (TSHR) signaling pathway - wild type cell line counter screen (AID 1259384; calls by dose curve). The gist of the method: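 Counter screen in untransfected Hek293: compounds (15-point titration, triplicate) plus phosphodiesterase inhibitor Ro20-1724 added after 18 h plating; 30 min RT. Intracellular cAMP via competitive d2/cryptate immunoassay, 1 h incubation.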

Assay [16] addresses Thyrotropin receptor (Homo sapiens) (UniProt P16473). The assay can be described thus: qHTS assay to identify small molecule antagonists of the thyroid stimulating hormone receptor (TSHR) signaling pathway (AID 1259385; calls by dose curve; note: nearly all actives have a fitted effect of over 20% in size). The gist of the method:
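Antagonist mode: compound-treated TSHR-expressing HEK293 cells were stimulated with 1.5 ng/mL TSH (final) in presence of Ro20-1724 for 30 min at RT. HTRF cAMP detection after 1 h; each compound tested at 15 concentrations, triplicate.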

A short description of assay [17]: qHTS assay to identify small molecule HDAC inhibitors (AID 1259364). Note: potency is the fitted concentration of half-maximal effect.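 Note: wild-type HCT-116 cells with endogenous class I/II HDAC activity; nearly all actives have a fitted effect of over 45% in size.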 Summed up: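 Screening used wild-type human colon HCT-116 cells incubated overnight, dosed with compounds for 2 hours, and assayed with a homogeneous luminogenic HDAC I/II reagent for 30 minutes at room temperature.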
Assay [18] is described as follows: qHTS assay to identify small molecule antagonists of the androgen receptor (AR) signaling pathway using the MDA cell line in the presence of 0.5 nM R1881 - cell viability counter screen (AID 1259242). Note: nearly all actives have a fitted effect of over 45% in size. The gist of the method: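 Concentration-response screen of compounds for toxicity in MDA-kb2 reporter cells: 16 hr at 37C with 0.5 nM R1881, endpoint live-cell protease fluorescence measured in the reporter wells.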

Assay [19] addresses Androgen receptor (Homo sapiens) (UniProt P10275). The assay can be described thus: qHTS assay to identify small molecule antagonists of the androgen receptor (AR) signaling pathway using the MDA cell line in the presence of 0.5 nM R1881 (AID 1259243). Note: nearly all actives have a fitted effect of over 50% in size. Summed up: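 With R1881 held at 0.5 nM (final), compound effects on MMTV-luciferase expression in MDA-kb2 cells were scored by luminescence after a 16 hr, 37C incubation.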

For assay [20] the target is unchanged. The assay can be described thus: qHTS assay to identify small molecule agonists of the androgen receptor (AR) signaling pathway in the presence of an antagonist (AID 1259381; calls by dose curve; note: nearly all actives have a fitted effect of over 15% in size). Summed up:
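Luminescent ONE-Glo read, 30min at room temperature, follows 16hr compound exposure (15 concentrations) of MDA-kb2 cells at 37C, 0% CO2, with nilutamide added at 3.0uM final.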

Structures are written as SMILES. Results filed as inconclusive are left out. The source made the active and inactive calls. Unless noted, calls come from the whole dose curve; as a rule, active = well fitted curve in the direction sought with a large enough effect in the repeat runs; inconclusive = weak or mixed curves; inactive = no such curve, though single readings can be large; an effect the other way counts as inactive or inconclusive.

Sequence of Estrogen receptor (Homo sapiens) (P03372 whole entry, looked up): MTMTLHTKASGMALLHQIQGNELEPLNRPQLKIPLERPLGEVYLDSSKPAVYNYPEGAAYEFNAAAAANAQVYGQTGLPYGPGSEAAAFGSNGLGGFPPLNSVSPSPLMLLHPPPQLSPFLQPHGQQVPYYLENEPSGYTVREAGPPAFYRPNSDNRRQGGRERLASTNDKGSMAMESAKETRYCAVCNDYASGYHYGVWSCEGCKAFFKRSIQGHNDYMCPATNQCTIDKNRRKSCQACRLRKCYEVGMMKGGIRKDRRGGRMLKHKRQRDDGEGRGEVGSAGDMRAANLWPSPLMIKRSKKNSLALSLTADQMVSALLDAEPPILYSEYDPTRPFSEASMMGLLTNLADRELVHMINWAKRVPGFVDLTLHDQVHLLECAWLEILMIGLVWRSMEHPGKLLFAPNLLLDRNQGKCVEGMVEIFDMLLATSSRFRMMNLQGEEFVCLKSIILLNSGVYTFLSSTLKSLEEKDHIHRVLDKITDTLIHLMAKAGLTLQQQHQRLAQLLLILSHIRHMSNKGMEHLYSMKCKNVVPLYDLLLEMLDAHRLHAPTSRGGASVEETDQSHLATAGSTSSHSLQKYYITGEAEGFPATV
Sequence of Estrogen receptor beta (Homo sapiens) (Q92731 whole entry, looked up): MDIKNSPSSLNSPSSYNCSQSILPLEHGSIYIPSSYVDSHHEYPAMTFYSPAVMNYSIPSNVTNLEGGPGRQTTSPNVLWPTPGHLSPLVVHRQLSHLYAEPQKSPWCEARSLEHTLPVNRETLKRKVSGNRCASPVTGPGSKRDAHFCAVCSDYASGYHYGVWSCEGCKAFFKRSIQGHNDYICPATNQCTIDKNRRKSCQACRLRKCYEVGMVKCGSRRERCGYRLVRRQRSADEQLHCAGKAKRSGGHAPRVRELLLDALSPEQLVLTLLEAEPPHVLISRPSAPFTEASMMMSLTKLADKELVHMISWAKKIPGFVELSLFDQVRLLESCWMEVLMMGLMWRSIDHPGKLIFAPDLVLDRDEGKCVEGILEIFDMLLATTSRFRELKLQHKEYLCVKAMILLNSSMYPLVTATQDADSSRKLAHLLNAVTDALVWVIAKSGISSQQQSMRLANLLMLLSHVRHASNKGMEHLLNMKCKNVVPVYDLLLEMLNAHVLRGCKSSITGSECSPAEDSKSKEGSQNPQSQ
Sequence of Thyrotropin receptor (Homo sapiens) (P16473 whole entry, looked up): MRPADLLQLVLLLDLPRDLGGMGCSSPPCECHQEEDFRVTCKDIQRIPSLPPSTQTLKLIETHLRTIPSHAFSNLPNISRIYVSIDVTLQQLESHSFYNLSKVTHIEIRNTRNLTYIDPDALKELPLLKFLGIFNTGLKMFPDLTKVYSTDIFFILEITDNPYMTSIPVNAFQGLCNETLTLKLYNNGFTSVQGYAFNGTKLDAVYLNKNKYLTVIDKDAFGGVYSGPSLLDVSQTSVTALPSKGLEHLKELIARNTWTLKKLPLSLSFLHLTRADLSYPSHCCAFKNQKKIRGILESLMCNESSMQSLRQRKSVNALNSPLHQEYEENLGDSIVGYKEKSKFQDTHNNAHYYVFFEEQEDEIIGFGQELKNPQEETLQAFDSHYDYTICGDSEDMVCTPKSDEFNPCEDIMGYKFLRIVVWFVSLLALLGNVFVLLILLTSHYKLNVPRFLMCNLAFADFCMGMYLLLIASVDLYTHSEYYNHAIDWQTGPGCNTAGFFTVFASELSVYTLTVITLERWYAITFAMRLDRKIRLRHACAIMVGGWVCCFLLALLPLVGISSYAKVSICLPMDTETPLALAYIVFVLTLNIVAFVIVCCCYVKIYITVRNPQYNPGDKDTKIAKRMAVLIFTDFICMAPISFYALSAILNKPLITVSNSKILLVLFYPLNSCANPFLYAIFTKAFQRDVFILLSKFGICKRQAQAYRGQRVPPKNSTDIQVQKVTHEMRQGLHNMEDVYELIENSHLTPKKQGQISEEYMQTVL
Sequence of Androgen receptor (Homo sapiens) (P10275 whole entry, looked up): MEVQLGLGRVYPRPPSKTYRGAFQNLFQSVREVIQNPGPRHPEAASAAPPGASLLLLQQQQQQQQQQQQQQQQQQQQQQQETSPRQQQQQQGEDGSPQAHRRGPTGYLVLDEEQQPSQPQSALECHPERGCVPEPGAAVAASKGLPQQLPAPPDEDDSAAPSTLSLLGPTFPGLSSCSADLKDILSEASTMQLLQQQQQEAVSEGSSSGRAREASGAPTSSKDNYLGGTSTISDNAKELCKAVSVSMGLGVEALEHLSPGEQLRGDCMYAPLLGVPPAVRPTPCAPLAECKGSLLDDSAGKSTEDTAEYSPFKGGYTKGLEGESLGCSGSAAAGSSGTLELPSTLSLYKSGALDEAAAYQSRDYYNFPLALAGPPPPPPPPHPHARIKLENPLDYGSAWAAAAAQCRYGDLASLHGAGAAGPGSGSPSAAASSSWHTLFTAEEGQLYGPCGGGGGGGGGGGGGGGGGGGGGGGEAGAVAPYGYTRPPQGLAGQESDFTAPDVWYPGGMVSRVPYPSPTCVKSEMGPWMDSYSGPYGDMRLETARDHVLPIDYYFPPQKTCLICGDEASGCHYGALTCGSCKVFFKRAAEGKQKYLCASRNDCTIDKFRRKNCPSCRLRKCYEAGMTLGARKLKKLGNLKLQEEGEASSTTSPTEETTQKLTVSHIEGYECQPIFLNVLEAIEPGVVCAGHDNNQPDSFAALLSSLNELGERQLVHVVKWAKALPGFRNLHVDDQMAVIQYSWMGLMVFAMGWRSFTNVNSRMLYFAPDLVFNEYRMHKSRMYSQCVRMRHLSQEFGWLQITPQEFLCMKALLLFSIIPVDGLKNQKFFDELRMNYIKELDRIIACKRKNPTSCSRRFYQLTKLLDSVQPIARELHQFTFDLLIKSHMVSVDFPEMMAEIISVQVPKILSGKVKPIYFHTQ

For `CC(O)CN1CCN(CC(=O)[O-])CCN(CC(=O)[O-])CCN(CC(=O)[O-])CC1.[Gd+3]` (stereo unspecified), the Potency entry in assay [1], in assay [2], in assay [4], in assay [5], in assay [6] and in assay [7] was “inactive” each time. For the same compound, the Potency result in assay [8], in assay [9], in [10], in [11], in assay [12] and in assay [13] was “inactive” in each case. For the same compound, the Potency entry in assay [14] and in assay [16] was “inactive” in each case. Besides, the call in assay [3] and in assay [15] was inactive.

Consider `O=C1NC(=O)C(=O)C(=O)N1`, for which the Potency entry in [1], in [2], in assay [17], in assay [4], in [5] and in [6] was “inactive” throughout. The Potency entry in [7], in assay [11], in assay [12], in [13], in assay [14] and in assay [16] was “inactive” each time. The outcome in assay [15] was inactive.

For the compound `COc1cc(CC(C)N)c(OC)cc1Br` (stereo unspecified), the Potency entry in assay [1], in assay [2], in assay [17], in [4], in assay [5] and in [6] was “inactive” each time. The Potency entry in assay [7], in assay [11], in [14] and in assay [16] was “inactive” throughout. The Potency in [8] was 15.9 µM (active); in [12] it was 63.2 µM (active). The compound was classed as inactive in assay [15].

Turning to `CC(C)(C)N(NC(=O)c1ccc(Cl)cc1)C(=O)c1ccccc1`, the Potency result in assay [18], in [19], in [2], in assay [17], in [4] and in assay [7] was “inactive” each time. The Potency entry in [8], in [9], in assay [11], in assay [20], in [13] and in assay [14] was “inactive” in each case. In addition, the Potency in assay [5] is 2.71 µM (active).

As to `CC(C)(C#N)C(C)(C)C#N`, the Potency entry in [1], in assay [17], in assay [4], in assay [5], in assay [6] and in assay [7] was “inactive” throughout. For the same compound, the Potency result in assay [9], in assay [10], in assay [12], in assay [13] and in assay [16] was “inactive” each time. In addition, the call in assay [15] was inactive.

As for `CCCC[N+](CCCC)(CCCC)CCCC`, the Potency entry in assay [1], in assay [2], in [4], in [5], in assay [7] and in [8] was “inactive” each time. Besides, the Potency result in assay [12], in assay [13] and in assay [14] was “inactive” in each case.

As to `CNC(=O)Oc1cccc(N=CN(C)C)c1`, the Potency result in assay [1], in assay [2], in assay [17], in [4], in assay [5] and in assay [6] was “inactive” in each case. The Potency entry in assay [7], in assay [8], in [10], in assay [12], in assay [13] and in assay [14] was “inactive” each time. Besides, the Potency result in assay [16] was “inactive”. Besides, the compound was called inactive in [15].

For the compound `CC(C)c1ccc(NC(=O)N(C)C)cc1`, the Potency result in [1], in assay [2], in assay [4], in assay [5], in assay [6] and in [7] was “inactive” in each case. For the same compound, the Potency entry in assay [8], in assay [9], in assay [10], in assay [11], in assay [12] and in assay [13] was “inactive” throughout. The Potency result in [14] and in assay [16] was “inactive” throughout. Further, the Potency in assay [17] was 24.3 µM (active). The compound was called inactive in [15].
